PubChem BioAssay AID588405 (Sanford-Burnham Center for Chemical Genomics, 2011)
The campaign covered roughly 360,000 compounds. About 6,200 (1.7%) were called active.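 The calls were made as follows: active = inhibition of at least 50% at 20 µM; inactive = the rest.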 The full list was thinned out, with actives kept by preference.

Experiment: Peg3 promoter-driven luciferase inhibitors, primary screen, cell-based, HeLa, luciferase luminescence (AID 588405)
Conditions: HeLa PEG-Prom luciferase reporter, overnight, at 20 µM, stronger effect = higher value

inhibition, active:
Cc1cc(C)c2[nH]c(=O)c(CN(Cc3ccccc3)C(=S)NCCCN(C)C)cc2c1 66.4%, COc1ccc(-c2cc(C(F)(F)F)nc(S(C)(=O)=O)n2)cc1OC 104%, COc1cc(SC#N)ccc1N=Cc1c(C)[nH]n(-c2ccc(C)cc2)c1=O 80.8%, O=C(CSc1cccc2cccnc12)N/N=C/c1cccnc1 74.3%, Cc1nc(Nc2ccc3c(c2)OCCO3)c2nnn(Cc3ccccc3Cl)c2n1 54.7%

inhibition, inactive:
COc1cc(Cl)c(C)cc1NC(=O)CSc1nnc(-c2ccco2)n1CC(C)C 12.4%, COc1ccc(C)cc1NC(=O)CCS(=O)(=O)c1cccc2nonc12 -14.4%, CSc1ncnc2c1ncn2CCCNCC1CCCCC1 -12.2%, O=C1CCNCCN1[C@H](CO)Cc1ccccc1 3.53%, Cc1ccc(NS(=O)(=O)c2cc3c(cc2Br)NC(=O)CO3)cc1C 24.2%, O=C(NCc1ccco1)c1cccc(-c2ccc3nncn3c2)c1 6.82%, CC(C)(CCl)C(=O)Nc1ccc(Sc2ccc(F)cc2)cc1 -14%, Cc1nc(C(F)(F)F)ccc1C(=O)N1CCC1(C)C(=O)NS(=O)(=O)c1ccc(F)cc1F (configuration not stated) -1.89%, CC(=O)C1=CCC(c2ccccc2)N(S(=O)(=O)c2ccc(C)cc2)C1 (configuration not stated) 7.17%, O=S1(=O)CC(N2CCN(c3ccccn3)CC2)CN1Cc1ccc(F)cc1 (configuration not stated) 10.9%, CCN(CC)CCC(c1cc(OC)c(OC)c(OC)c1)c1c(OC)cc(OC)c2c(-c3ccccc3)cc(=O)oc12 (configuration not stated) 27.4%, CC(=O)c1cccc(-c2cnc3c(NC=O)cc(-c4cccc(C(=O)N(C)C)c4)cn23)c1 33.8%, CCN1CCCC1CNC(=O)c1cc2cc(OC)c(OC)cc2[nH]1 (configuration not stated) 18%, Cc1cccc(CN2CCN(C3CN(Cc4cn(Cc5ccccc5F)nn4)S(=O)(=O)C3)CC2)c1 (configuration not stated) -6.63%, CN(C(=O)CCN1C(=O)/C(=C/c2ccccc2F)SC1=S)C1CCS(=O)(=O)C1 (configuration not stated) 6.96%, COc1ccc(-c2cc(-c3ccc(N)cc3)nc(N)c2C#N)cc1OC 28.4%, Cc1nc(C(F)(F)F)ccc1C(=O)N1CCC1(C)C(=O)NS(=O)(=O)c1ccccc1 (configuration not stated) 11.6%, CC(=O)Nc1ccc(NC(=O)COC(=O)c2ccccc2C(=O)c2ccccc2)cc1 -1.14%, CC1(C(=O)NS(=O)(=O)c2ccccc2)CCN1C(=O)c1ccccc1 (configuration not stated) 8.86%, CCc1nc2ccccc2c(C(=O)NCc2ccc(OC)cc2)c1C 16.9%, Cc1ccc(S(=O)(=O)CCC(=O)Nc2nnc(CC(C)C)s2)cc1 10.6%, CCn1c(=S)[nH]c2sc3c(c2c1=O)CCCCC3 -19.3%
